Test [1] deals with T1, Inhibitor of nuclear factor kappa-B kinase subunit epsilon (Homo sapiens) (UniProt Q14164).
T1 sequence (whole entry): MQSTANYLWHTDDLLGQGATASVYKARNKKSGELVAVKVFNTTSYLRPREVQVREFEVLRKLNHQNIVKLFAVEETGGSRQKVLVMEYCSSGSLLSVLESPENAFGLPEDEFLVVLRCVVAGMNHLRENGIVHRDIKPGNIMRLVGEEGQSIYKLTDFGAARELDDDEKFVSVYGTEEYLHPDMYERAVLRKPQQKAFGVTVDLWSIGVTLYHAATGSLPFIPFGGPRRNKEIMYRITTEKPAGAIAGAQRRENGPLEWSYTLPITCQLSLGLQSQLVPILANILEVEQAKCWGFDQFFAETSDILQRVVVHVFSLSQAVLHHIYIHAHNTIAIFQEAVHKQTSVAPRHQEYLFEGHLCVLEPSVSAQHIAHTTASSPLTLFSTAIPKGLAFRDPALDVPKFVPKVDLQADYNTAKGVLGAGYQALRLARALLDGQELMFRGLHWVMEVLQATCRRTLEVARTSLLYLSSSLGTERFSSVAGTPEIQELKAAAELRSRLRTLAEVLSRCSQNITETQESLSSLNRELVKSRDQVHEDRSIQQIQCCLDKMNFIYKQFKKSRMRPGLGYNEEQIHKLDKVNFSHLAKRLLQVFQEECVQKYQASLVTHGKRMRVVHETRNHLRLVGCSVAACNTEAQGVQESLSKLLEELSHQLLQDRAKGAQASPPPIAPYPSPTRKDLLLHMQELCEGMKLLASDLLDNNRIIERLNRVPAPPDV
The following applies: at 1 µM.

Test [2] concerns the target T2, Serine/threonine-protein kinase Nek1 (Homo sapiens) (UniProt Q96PY6).
T2 sequence (whole entry): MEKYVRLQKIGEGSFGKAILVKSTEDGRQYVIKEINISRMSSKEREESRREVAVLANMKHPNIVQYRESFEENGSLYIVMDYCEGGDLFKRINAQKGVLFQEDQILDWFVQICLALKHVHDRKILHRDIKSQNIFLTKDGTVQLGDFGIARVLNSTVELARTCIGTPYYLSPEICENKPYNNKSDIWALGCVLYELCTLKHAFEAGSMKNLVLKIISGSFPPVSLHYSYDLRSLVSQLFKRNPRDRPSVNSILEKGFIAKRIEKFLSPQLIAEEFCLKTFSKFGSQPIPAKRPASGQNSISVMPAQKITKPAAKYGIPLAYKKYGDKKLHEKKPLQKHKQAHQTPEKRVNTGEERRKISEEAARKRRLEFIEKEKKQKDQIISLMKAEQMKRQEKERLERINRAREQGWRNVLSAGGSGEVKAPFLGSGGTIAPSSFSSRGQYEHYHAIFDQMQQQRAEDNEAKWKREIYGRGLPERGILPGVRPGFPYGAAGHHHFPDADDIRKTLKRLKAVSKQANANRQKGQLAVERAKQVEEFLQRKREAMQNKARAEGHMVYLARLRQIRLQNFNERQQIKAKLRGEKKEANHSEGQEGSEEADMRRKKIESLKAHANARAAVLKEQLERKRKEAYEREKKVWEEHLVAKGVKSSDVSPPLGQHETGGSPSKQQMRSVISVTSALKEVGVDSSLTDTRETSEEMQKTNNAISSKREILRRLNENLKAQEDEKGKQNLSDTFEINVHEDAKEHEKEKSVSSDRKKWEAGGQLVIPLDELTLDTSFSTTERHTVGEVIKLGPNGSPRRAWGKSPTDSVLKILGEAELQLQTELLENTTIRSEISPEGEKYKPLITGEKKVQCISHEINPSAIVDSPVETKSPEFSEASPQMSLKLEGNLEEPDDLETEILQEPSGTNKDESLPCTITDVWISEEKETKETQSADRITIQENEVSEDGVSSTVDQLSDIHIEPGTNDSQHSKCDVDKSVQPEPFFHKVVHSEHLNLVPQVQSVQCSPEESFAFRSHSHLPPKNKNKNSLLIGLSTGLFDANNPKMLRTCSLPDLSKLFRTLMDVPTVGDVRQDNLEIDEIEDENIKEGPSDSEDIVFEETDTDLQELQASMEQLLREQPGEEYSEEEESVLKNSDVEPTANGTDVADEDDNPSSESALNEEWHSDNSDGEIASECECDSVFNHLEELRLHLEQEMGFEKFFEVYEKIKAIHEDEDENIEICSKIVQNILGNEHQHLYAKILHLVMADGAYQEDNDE
The following applies: at 0.1 µM.

In test [3] the target is T2, Serine/threonine-protein kinase Nek1 (Homo sapiens). Conditions: at 1 µM.
The target in test [4] is T3, Serine/threonine-protein kinase Nek2 (Homo sapiens) (UniProt P51955).
T3 sequence (whole entry): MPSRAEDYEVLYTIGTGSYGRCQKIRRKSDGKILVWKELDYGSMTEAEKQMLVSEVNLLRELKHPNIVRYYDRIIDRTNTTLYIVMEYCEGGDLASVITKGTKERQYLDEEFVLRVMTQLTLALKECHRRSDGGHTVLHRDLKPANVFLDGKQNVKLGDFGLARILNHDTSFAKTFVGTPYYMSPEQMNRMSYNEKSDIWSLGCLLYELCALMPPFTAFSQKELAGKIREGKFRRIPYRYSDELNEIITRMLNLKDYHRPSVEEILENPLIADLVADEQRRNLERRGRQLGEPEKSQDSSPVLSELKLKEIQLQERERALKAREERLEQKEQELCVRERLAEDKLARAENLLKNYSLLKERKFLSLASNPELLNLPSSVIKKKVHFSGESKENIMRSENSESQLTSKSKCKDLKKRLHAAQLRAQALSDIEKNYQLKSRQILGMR
The following applies: at 0.1 µM.

For test [5], the target named is T3, Serine/threonine-protein kinase Nek2 (Homo sapiens). The following applies: at 1 µM.
The target of test [6] is Serine/threonine-protein kinase Nek6 (Homo sapiens) (UniProt Q9HC98). Conditions: at 0.1 µM.
Sequence of Serine/threonine-protein kinase Nek6 (Homo sapiens) (Q9HC98 whole entry): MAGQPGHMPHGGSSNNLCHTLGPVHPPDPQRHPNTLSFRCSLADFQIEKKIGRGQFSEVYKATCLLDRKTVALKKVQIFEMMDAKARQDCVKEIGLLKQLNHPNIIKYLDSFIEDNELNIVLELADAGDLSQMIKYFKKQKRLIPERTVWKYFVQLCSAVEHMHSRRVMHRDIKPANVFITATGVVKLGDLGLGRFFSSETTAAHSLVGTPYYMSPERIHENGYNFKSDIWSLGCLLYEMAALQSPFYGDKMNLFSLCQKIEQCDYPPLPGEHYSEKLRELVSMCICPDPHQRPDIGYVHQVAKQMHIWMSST
Test [7] shares this target. The following applies: at 1 µM.
Test [8] concerns the target Serine/threonine-protein kinase Nek7 (Homo sapiens) (UniProt Q8TDX7). The following applies: at 0.1 µM.
Test [9] has the same target. Conditions: at 1 µM.
Test [10] deals with T4, Serine/threonine-protein kinase Nek9 (Homo sapiens) (UniProt Q8TD19).
T4 sequence (whole entry): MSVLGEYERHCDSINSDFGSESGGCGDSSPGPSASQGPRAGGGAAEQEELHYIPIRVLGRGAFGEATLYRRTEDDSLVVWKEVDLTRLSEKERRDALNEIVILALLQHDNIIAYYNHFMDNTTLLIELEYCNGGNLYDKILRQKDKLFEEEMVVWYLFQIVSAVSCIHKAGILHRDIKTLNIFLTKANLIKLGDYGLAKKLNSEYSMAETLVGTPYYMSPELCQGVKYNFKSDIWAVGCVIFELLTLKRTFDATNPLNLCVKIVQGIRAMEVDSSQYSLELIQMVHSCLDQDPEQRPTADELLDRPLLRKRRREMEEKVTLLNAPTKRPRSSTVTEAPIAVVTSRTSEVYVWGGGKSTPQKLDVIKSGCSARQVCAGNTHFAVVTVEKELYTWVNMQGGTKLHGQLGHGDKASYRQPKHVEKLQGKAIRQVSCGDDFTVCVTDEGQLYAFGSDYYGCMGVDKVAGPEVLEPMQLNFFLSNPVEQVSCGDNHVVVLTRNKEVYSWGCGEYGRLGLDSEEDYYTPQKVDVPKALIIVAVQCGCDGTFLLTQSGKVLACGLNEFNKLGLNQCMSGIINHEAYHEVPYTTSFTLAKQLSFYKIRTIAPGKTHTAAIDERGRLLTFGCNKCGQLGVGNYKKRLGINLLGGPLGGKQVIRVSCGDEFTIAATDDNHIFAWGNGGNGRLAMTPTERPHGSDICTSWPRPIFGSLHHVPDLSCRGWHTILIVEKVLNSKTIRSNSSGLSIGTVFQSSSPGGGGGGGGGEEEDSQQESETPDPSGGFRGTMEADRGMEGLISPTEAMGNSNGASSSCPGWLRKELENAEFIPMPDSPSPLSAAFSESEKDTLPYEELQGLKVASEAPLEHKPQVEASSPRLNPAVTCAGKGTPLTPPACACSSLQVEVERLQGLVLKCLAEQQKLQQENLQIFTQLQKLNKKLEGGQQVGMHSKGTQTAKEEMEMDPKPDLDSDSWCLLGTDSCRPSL
The following applies: at 0.1 µM.

In test [11] the target is T4, Serine/threonine-protein kinase Nek9 (Homo sapiens). Conditions: at 1 µM.
Test [12] addresses Serine/threonine-protein kinase PLK1 (Homo sapiens) (UniProt P53350). The following applies: at 0.1 µM.
Test [13] has the same target. The following applies: at 1 µM.
In test [14] the target is T5, Dual specificity protein kinase TTK (Homo sapiens) (UniProt P33981).
T5 sequence (whole entry): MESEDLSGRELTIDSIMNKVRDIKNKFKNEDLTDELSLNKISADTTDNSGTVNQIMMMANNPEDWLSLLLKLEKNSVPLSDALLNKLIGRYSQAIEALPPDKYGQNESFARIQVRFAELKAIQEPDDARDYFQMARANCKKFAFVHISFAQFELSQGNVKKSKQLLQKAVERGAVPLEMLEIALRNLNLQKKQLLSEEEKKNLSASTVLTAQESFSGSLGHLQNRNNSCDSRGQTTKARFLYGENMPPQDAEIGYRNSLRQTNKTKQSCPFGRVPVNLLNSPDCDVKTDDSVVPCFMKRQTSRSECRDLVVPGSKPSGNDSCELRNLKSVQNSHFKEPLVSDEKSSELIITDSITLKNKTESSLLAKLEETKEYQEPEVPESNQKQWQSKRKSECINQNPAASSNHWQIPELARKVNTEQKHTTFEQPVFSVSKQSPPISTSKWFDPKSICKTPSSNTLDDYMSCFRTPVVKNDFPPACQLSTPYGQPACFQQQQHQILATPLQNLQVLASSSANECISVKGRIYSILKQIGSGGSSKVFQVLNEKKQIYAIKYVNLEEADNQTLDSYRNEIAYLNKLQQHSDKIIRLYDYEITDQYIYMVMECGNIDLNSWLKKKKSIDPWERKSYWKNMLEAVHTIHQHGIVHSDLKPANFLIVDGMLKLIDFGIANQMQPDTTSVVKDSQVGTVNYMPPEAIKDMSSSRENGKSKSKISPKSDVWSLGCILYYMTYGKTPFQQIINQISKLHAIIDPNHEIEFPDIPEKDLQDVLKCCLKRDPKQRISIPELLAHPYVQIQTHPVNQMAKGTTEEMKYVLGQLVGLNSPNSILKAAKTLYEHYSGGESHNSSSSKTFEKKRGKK
Conditions: at 0.1 µM.

Test [15] has as its system T6, Receptor-type tyrosine-protein kinase FLT3 (Homo sapiens), P36888 [D835Y].
T6 sequence (whole entry): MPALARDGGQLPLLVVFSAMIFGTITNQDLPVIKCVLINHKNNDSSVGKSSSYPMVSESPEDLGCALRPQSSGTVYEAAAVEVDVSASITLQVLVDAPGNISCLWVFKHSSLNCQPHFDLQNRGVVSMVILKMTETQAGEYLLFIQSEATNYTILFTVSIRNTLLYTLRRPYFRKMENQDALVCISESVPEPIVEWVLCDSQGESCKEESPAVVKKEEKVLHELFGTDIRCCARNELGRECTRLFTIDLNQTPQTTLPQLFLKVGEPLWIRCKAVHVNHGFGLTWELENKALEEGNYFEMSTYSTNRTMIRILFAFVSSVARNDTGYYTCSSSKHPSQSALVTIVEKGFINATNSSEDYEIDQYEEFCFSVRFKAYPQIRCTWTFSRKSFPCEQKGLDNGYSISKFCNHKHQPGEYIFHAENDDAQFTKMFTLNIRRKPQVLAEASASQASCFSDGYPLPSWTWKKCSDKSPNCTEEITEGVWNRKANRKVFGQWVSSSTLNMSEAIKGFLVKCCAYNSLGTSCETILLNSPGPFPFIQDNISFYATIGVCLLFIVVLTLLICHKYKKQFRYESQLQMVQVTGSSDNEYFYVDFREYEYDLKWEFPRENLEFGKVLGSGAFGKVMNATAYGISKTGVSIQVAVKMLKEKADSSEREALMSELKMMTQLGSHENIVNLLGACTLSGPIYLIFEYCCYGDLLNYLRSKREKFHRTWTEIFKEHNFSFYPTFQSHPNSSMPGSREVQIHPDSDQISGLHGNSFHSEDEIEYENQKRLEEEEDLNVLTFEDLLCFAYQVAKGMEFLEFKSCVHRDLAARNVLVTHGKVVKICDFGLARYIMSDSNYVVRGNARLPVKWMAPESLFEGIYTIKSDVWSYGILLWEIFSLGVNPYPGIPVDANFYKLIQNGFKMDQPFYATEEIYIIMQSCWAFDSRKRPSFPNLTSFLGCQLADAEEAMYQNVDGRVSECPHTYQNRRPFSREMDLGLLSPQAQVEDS
Conditions: at 1 µM.

For test [16], the target named is Vascular endothelial growth factor receptor 3 (Homo sapiens) (UniProt P35916). Conditions: at 0.1 µM.
Sequence of Vascular endothelial growth factor receptor 3 (Homo sapiens) (P35916 whole entry): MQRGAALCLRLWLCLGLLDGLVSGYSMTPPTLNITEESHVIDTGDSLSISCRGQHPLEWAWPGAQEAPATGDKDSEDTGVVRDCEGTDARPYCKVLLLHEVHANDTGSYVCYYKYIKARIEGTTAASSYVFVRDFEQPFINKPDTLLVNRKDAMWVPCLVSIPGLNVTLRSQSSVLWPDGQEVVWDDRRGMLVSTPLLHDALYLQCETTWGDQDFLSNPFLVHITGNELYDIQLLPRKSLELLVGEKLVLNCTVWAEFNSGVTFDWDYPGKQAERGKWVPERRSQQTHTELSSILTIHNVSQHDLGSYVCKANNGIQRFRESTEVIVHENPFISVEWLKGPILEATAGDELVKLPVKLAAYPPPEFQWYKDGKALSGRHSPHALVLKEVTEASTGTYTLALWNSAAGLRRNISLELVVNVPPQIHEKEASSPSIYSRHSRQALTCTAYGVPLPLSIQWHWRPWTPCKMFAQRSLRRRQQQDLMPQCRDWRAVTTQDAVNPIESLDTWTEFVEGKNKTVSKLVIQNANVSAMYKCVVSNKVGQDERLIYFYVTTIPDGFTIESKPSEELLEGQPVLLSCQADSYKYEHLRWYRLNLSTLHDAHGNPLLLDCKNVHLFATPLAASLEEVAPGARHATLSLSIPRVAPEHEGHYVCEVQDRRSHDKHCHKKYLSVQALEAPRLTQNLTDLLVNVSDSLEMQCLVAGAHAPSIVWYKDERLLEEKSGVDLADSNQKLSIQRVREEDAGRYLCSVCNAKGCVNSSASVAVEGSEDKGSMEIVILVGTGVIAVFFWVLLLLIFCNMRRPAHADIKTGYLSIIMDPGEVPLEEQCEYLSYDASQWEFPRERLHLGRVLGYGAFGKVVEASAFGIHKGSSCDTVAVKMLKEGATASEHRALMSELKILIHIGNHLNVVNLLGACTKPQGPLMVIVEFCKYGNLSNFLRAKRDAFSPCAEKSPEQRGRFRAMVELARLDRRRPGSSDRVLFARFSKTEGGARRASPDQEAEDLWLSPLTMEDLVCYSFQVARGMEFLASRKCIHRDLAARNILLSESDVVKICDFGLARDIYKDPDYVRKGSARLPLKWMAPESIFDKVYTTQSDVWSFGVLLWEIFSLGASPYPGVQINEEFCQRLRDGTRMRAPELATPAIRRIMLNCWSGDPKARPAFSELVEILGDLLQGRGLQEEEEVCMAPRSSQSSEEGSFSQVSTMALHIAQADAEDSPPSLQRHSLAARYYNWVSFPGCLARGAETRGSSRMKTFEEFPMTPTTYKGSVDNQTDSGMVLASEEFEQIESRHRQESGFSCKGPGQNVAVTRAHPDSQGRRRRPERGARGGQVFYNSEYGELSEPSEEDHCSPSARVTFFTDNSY
For test [17] the target is unchanged. Conditions: at 1 µM.
The target in test [18] is Macrophage colony-stimulating factor 1 receptor (Homo sapiens) (UniProt P07333). The following applies: at 0.1 µM.
Sequence of Macrophage colony-stimulating factor 1 receptor (Homo sapiens) (P07333 whole entry): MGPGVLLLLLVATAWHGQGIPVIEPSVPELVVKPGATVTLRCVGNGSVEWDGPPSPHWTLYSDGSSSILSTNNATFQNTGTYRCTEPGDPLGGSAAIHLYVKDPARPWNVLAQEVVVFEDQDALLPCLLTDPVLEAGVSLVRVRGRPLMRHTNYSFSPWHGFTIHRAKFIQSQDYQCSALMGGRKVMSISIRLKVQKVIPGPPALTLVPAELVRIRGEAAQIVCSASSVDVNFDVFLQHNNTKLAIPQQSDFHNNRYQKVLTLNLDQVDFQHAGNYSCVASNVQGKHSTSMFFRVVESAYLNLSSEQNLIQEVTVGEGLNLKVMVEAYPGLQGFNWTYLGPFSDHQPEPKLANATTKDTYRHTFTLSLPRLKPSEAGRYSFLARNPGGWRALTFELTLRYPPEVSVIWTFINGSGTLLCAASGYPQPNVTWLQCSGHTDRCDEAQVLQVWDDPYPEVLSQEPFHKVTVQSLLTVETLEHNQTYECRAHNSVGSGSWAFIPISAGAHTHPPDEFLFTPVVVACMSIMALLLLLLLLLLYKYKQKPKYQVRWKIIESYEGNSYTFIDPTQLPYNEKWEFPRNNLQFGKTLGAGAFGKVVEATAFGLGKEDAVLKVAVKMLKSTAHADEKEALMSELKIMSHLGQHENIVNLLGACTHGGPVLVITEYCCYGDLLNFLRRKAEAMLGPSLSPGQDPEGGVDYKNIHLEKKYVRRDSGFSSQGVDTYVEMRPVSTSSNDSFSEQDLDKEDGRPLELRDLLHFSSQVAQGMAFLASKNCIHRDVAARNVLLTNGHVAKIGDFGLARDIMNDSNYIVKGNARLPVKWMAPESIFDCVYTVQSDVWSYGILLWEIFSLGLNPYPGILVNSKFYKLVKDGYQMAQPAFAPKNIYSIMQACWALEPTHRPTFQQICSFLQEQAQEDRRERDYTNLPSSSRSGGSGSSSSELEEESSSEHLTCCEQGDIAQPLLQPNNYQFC
Test [19] has the same target. Conditions: at 1 µM.
Test [20] deals with Tyrosine-protein kinase Fyn (Homo sapiens) (UniProt P06241). The following applies: at 0.1 µM.
Sequence of Tyrosine-protein kinase Fyn (Homo sapiens) (P06241 2-537 limits assumed): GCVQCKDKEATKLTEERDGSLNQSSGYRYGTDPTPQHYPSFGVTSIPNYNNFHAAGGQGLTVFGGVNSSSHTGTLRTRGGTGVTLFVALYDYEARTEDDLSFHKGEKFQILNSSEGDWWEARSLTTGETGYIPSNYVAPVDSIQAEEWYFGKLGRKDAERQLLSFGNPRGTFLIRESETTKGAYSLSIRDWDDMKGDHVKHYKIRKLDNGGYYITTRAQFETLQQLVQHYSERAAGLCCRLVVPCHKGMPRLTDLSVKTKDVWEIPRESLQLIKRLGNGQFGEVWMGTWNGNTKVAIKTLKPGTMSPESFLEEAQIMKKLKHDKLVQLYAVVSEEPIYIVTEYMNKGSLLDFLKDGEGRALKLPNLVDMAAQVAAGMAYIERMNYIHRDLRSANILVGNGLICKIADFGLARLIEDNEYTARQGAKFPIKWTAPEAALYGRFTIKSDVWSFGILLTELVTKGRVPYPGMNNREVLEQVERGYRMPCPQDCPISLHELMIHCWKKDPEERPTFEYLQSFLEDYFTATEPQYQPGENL

Structures are written as SMILES.

Sequence of Serine/threonine-protein kinase Nek7 (Homo sapiens) (Q8TDX7 whole entry, looked up): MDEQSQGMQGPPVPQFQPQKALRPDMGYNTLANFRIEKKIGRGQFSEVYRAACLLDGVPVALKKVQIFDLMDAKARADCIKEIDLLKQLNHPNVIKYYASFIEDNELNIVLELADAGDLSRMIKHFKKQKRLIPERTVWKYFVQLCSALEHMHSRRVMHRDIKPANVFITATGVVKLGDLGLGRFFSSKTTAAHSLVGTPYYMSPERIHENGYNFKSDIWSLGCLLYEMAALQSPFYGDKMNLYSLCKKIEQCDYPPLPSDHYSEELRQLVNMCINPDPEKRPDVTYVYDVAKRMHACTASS
Sequence of Serine/threonine-protein kinase PLK1 (Homo sapiens) (P53350 whole entry): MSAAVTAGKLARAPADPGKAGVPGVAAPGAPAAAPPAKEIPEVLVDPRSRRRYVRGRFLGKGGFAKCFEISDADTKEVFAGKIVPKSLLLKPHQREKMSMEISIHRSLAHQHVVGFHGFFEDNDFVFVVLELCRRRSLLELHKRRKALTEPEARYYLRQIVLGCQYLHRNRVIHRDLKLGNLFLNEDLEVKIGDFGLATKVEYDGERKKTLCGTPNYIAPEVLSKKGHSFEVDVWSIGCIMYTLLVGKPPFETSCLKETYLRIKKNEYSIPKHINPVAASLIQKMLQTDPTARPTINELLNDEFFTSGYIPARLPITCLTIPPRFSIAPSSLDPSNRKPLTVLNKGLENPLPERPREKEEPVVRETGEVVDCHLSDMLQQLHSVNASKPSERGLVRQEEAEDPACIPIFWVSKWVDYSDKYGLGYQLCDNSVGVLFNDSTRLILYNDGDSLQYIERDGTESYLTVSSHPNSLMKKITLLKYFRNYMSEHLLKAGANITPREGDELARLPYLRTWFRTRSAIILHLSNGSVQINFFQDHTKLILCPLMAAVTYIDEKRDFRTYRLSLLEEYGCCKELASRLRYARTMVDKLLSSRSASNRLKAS

For the compound `COc1ccc2ncnc(Nc3ccc(OCc4ccccc4)cc3)c2c1`, the inhibition in test [1] is 1.06%; in test [2], 0.79%; in [3], 4.16%; in test [4], 1.74%; in test [5], 1.37%; in [6], 4.45%. Moreover, the inhibition in test [7] is 2.35%; in test [8], 2.47%; in [9] it was 2.49%; in [10], -0.31%; in test [11] it was 4.48%; in test [12] it was 2.95%. For the same compound, the inhibition in test [13] is 0.42%; in test [14], 2.89%; in [15] it was 8.02%; in test [16], -0.47%; in test [17], 0.28%; in [18], 3.05%. For the same compound, the inhibition was found to be 3.66% in test [19] and 2.39% in test [20].
